Screen size: about 1,200 compounds; fewer than 10 were called active. Calls follow the shape of the dose curve; as a rule, active = well fitted curve in the direction sought with a large enough effect; inconclusive = small, poorly fitted or top-dose-only effect, or another doubt; inactive = no such curve, though single readings can be large or run the other way. A selection follows.

A short description of this experiment: Confirmatory qHTS assay for inhibitors of Activation Induced Cytidine Deaminase (AID): UDG signals. Also: 0% is about no effect. As to conditions: UDG coupled enzyme activity counter-screen; series mostly up to 115 µM; activity change, negative = inhibition: at the top concentration. From the text:
Assay Provider (PI) Patricia Gearhart Ph.D.
National Institute on Aging
National Institute of Health (NIH), Bethesda, MD
Assay Provider (PI) Rahul Kohli Ph.D.
Perelman School of Medicine
University of Pennsylvania, Philadelphia, PA
Activation-Induced Deaminase (AID) is a cytosine deaminase which converts cytosine into uracil within stretches of ssDNA. The presence of uracil in DNA initiates a cascade of mutagenic DNA repair to introduce point mutations and DNA double strand breaks. Specific targeting of AID to the immunoglobulin heavy chain loci (Igh) promotes mutagenesis in the antibody variable region for somatic hypermutation (SHM) or switch regions leading to class switch recombination (CSR). However, AID also plays a role in accumulating unnecessary mutations across the genome. Mis-targeting of AID results in the initiation of tumor development and leads to greater drug resistance among cancer cells when continually expressed. To identify an AID inhibitor, a small molecule library will be screened in collaboration with NCATS core facility at NIH. To confirm biological function, inhibitors will be examined in an in vitro murine B-cell activation assay and subsequent secondary validation screens. Top molecules will be further screened to identify inhibitory efficacy against a wild type primary splenocytes assay. Using these approaches, we hope to identify a small molecule with great efficacy and low toxicity for use as a molecular probe to further characterize AID's intricacies, or even as a therapeutic.
A FRET based analysis of cytosine deamination, was developed to identify potential inhibitors of AID catalytic activity. This screen has two signal output, Read 1 evaluates the AID inhibition response. The second readout (Read 2) evaluates UDG response and is uses as a counterscreen to exclude false positive inhibitors. Inhibition in AID and inactivity in the UDG signal is the desired outcome for this assay.
SEQUENCE No. (e.g., 1, 2, 3, etc.); […] (e.g., Cells, Incubation, Reagent, etc.); VALUE; DESCRIPTION
1a; Reagent; 3 uL; [4/3x] 1 uM AID/2.67 U/mL UDG
1b; Reagent; 3 uL; 2 U/mL UDG
1c; Reagent; 3 uL; 1 uM AID
2a; Compound; 46 nL; Follow-up plates (0.64 uM - 10 mM)
2b; Control; 46 nL; ATA ([…] - 10 mM)
3; Time; 10 min; incubation at room temperature
5; Time; 4 hr; incubation at room temperature
6; Reagent; 4 uL; [2x] 250 mM NaOH
7; Time; 15 sec; centrifuge at 1000 rpm
8; Time; 30 min; incubation at room temperature
9a; Detection; fluorescence (Read 1: AID); EnVision (PerkinElmer) plate reader, 540 excitation and 590 emission filters
9b; Detection; fluorescence (Read 2: UDG); EnVision (PerkinElmer) plate reader, 560 excitation and 665 emission filters
NOTES (numbers refer to sequence above)
1a; Reagents were dispensed in a medium-binding black solid-bottom Greiner plates (789176F) using a BioRptr liquid dispenser. Dispense 3 uL of [4/3x] 1 uM AID (provided by Kohli lab) and [4/3x] 2 U/mL UDG (NEB M0280L) into columns 1, 2, 5 to 48.
1b; Dispense 3 uL of [4/3x] 2 U/mL UDG into column 3.
1c; Dispense 3 uL of [4/3x] 1 uM AID into column 4.
2a; Compound (7-points [uM]: 0.64; 3.2; 16; 80; 400; 2,000; 10,000; […]) double pin-transferred (Dip Factor = 2) using the Kalypsys (Wako USA) pintool equipped with a 1536 pinhead for a final concentration range of 7.32 nM - 114 uM.
2b; 10 mM Aurintricarboxylic Acid (Sigma A1895) (ATA, 8-point, n = 2, 1:2.5 dilution in column 2) double pin-transferred (Dip Factor = 2) using the Kalypsys (Wako USA) pintool equipped with a 1536 pinhead for a [final] range of 186 nM - 114 uM.
3; Room temperature incubation.
4; Dispense 1 uL of substrate mixture from the Kohli lab [4x] […] DJC20 and [4x] 250 nM DJC23 into columns 1 to 48 .
5; Room temperature incubation.
6; Dispense 4 uL of substrate mixture [2x] 250 mM NaOH into columns 1 to 48.
7; Centrifugation step to remove bubbles.
8; Room temperature incubation
9a; Fluorescence signal (column label AID) was read using the EnVision plate reader. […]
For `COc1ccc(CC(=O)N(Cc2nc(-c3ccc(C)cc3)no2)C(C)C)cc1`, the “activity change, negative = inhibition” value is 5.81% (inactive).
Turning to `Cc1ccccc1-c1nc(CS(=O)CC(=O)N2CCN(c3cc(Cl)ccc3C)CC2)c(C)o1` (centres undefined), the “activity change, negative = inhibition” value is -9.14% (inactive).
Turning to `CS(=O)(=O)N(Cc1ccccc1)c1ccc(C(=O)Nc2ccc(Cl)cc2)cc1`, the “activity change, negative = inhibition” value was 2.66% (inactive).
To `CCOC(=O)c1cc(-c2ccc(C)cc2)n(CCC(=O)Nc2ccc(OC)c(OC)c2)c1C` belongs 1.84% (inactive); to `Cc1nc2c(-c3ccccc3)c(C)nn2c(C)c1CCC(=O)N1CCN(c2ccc(F)cc2)CC1`, 0.55% (inactive); to `C=Cc1ccc(CSc2nc(-c3ccc(C)cc3)nc3c2Cc2c(CO)cnc(C)c2O3)cc1`, -10.6% (inactive).
Regarding `CCc1ccc(CN(Cc2ccco2)C(=O)c2ccc(OC)cc2)cc1`, the “activity change, negative = inhibition” value is -8.82% (inactive).
Turning to `COc1ccc(CC(=O)NCC(c2cccs2)S(=O)(=O)c2ccc(Cl)cc2)cc1` (centres undefined), the “activity change, negative = inhibition” value is -11.8% (inactive).
With `Cc1cc(N(C)Cc2ccccc2)n2nc(-c3ccc(C(C)(C)C)cc3)nc2n1`, the “activity change, negative = inhibition” value is -13.6% (inactive).
The value for `Cc1cc(C)cc(Nc2nc3cc(Cl)c(Cl)cc3nc2-n2nc(C)cc2C)c1` was 4.6% (inactive); that for `N#CC1=C2SCN(C3CCCCC3)CN2C(=O)CC1c1c(F)cccc1Cl` (centres undefined) was -4.69% (inactive); that for `Cc1c(C(=O)N(C)Cc2ccccc2)sc2nc(-c3ccc(F)cc3)cn12` was -10.1% (inactive).
For `CCOC(=O)c1cccc(NC(=O)c2oc3c(c2C)-c2nn(CC)cc2CC3)c1`, the “activity change, negative = inhibition” value is -7.26% (inactive).
Take `COc1ccc(OCC(=O)NCC(c2ccc(Cl)cc2)N2CCCCC2)cc1` (centres undefined): the “activity change, negative = inhibition” value is -10.1% (inactive).
As to `CC1CCCCN1C(=O)c1ccc2c(c1)N(Cc1ccc(Cl)cc1)C(=O)c1ccccc1S2=O` (centres undefined), the “activity change, negative = inhibition” value was 0.84% (inactive).
With `Cc1ccc(Cl)cc1N1CCN(C(=O)Cn2cnc3nc4c(cc3c2=O)CCCC4)CC1`, the “activity change, negative = inhibition” value was -9.53% (inactive).
The value for `CC(C)(C)C1CCc2c(sc(NC(=O)c3ccccc3F)c2C(=O)NCc2ccco2)C1` (centres undefined) was -16.7% (inactive); that for `COc1ccc(C(=O)N2CCc3cc(OC)c(OC)cc3C2COc2ccccc2OC)cc1` (centres undefined) was -10.4% (inactive); that for `COc1ccc(CCN2CCC(CNC(=O)c3cnn(-c4ccc(C)cc4)c3C3CCN(C(=O)OC(C)(C)C)CC3)CC2)cc1` was -7.6% (inactive).
To `Cc1ccc(CNC(=O)C2CCCN(c3nc4ccccc4n4cccc34)C2)cc1` (centres undefined) belongs -0.725% (inactive); to `COC(=O)c1ccc(CSc2nnc3ccc4ccccc4n23)cc1`, 1.41% (inactive).
Turning to `Cc1cccc(N2CCN(C(=O)c3cccn3-c3nnc(N4CCCCC4)s3)CC2)c1C`, the “activity change, negative = inhibition” value was -2.85% (inactive).
To `Cc1ccc(-c2cn(-c3cccc(Cl)c3)c(S(=O)(=O)CC(=O)Nc3cccc(C)c3)n2)cc1` belongs -10.9% (inactive); to `Cc1ccc2c(c1)C(c1ccc(F)cc1)N(C(=O)COc1ccc(Cl)cc1Cl)CC(=O)N2` (centres undefined), -0.309% (inactive); to `CCC(C(=O)N1CCN(c2ccccc2)CC1)n1nc(C)n2c(cc3sccc32)c1=O` (centres undefined), -0.471% (inactive).
For `CCOc1ccccc1CNC(=O)c1cnc2sc(N3CCCCCC3)nn2c1=O`, the “activity change, negative = inhibition” value was 1.93% (inactive).
To `COc1ccc(N2CCN(C(=O)c3nn(C)c4c3CSc3ccccc3-4)CC2)cc1` belongs -14.2% (inactive); to `Cc1cccn2c(=O)c3cc(C(=O)N(Cc4ccccc4)C(C)C)sc3nc12`, 3.34% (inactive); to `CCCCN(CC)CCNC(=O)C1CCN(c2nnc(C)c3c(C)n(-c4ccc(C)cc4)nc23)CC1`, -1.82% (inactive).
As to `CCOC(=O)c1c(C)oc2nc(C)nc(N(CC(C)C)CC(C)C)c12`, the “activity change, negative = inhibition” value is -17.5% (inactive).
Take `CCCN(CCC)CCNC(=O)c1cc2c(-c3ccc(Cl)cc3)nn(C)c2s1`: the “activity change, negative = inhibition” value is -0.229% (inactive).
Regarding `CCCCN(CCCC)CC(O)Cn1cc(/C=C/C(=O)c2ccccc2)c2ccccc21` (centres undefined), the “activity change, negative = inhibition” value was -1.73% (inactive).
`COc1cccc(N2CCN(C(=O)c3cnn(-c4ccc(C)cc4C)c3C3CCN(C(=O)OC(C)(C)C)CC3)CC2)c1`: the “activity change, negative = inhibition” value is -4.76% (inactive).
To `CCCCn1c(-c2ccc(C)cc2)c(C)n2c3c(=O)n(C)c(=O)n(C)c3nc12` belongs -8.55% (inactive); to `COc1ccccc1CC(=O)Nc1ccc2nc(Nc3cccc(C(F)(F)F)c3)cc(C)c2c1`, -7.35% (inactive).
Take `CC1CCCCN1CCNC(=O)c1ccc(Cn2c(SCc3ccccc3)nc3cccnc32)cc1` (centres undefined): the “activity change, negative = inhibition” value is -1.41% (inactive).
With `CC(C)CCN(Cc1ccco1)C(=O)c1cc2c(s1)-c1ccccc1OC2`, the “activity change, negative = inhibition” value is -3.35% (inactive).
To `CCC(C)c1ccc(OCC(=O)Nc2cccc(-c3nc4ncccc4o3)c2)cc1` (centres undefined) belongs -3.86% (inactive); to `CCc1ccc(NC(=O)c2cc(C(C)=O)n3ccccc23)cc1`, -4.94% (inactive); to `CCc1ccc2oc(C(=O)NCC(c3ccc(Cl)cc3)N3CCOCC3)c(C)c2c1` (centres undefined), -10.8% (inactive).
As to `COc1ccc(N(C)C(=O)c2cc3c(s2)-c2ccccc2OC3)cc1`, the “activity change, negative = inhibition” value is -11.3% (inactive).
On to `COc1ccc(C2CC(=O)N3CN(C4CCCCC4)CSC3=C2C#N)c(OC)c1` (centres undefined), for which the “activity change, negative = inhibition” value was -11.5% (inactive).
The value for `CCn1cc2nc(SCc3cccc(C(F)(F)F)c3)n(Cc3ccc(C)cc3)c(=O)c2n1` was -5.91% (inactive); that for `Cc1ccc(-n2ncc(C(=O)N3CCN(Cc4ccccc4)CC3)c2C2CCN(C(=O)OC(C)(C)C)CC2)c(C)c1` was -9.77% (inactive); that for `CCn1cc(S(=O)(=O)c2ccc(Cl)cc2)c(=O)c2cc(F)c(N3CCOCC3)cc21` was 8.08% (inactive).
The value for `Cc1ccc(-n2c(=O)c3oc4ccccc4c3n(Cc3cccc(F)c3)c2=O)cc1C` was 1.83% (inactive); that for `O=C(c1cccn1-c1nnc(N2CCCCC2)s1)N1CCN(c2ccc(Cl)cc2)CC1` was -13.6% (inactive).
For `Cc1ccc(Cl)cc1N1CCN(C(=O)c2ccc3c(c2)N(Cc2ccccc2)CCS3)CC1`, the “activity change, negative = inhibition” value was 10.8% (inactive).
The value for `COc1ccc(-c2coc3c2c(C)cc2oc(=O)c(CC(=O)O)c(C)c23)cc1` was -15.3% (inactive).
Regarding `CCCc1cc(=O)n2[nH]c(NC(=O)c3ccc(C(C)(C)C)cc3)nc2n1`, the “activity change, negative = inhibition” value was 14.5% (inactive).
To `Cc1ccccc1C(=O)Nc1ccc(C(=O)OCc2cc(=O)n3c4c(sc3n2)CCCC4)cc1` belongs -1.88% (inactive); to `Cc1ccc2c(C)c(C(=O)NCC(c3ccc(Cl)cc3)N3CCOCC3)oc2c1` (centres undefined), -1.8% (inactive); to `CCOC(=O)c1c(C)oc2nc(C)nc(N3CCN(c4ccccc4F)CC3)c12`, -3.63% (inactive).
On to `CCN(CC)C(=O)c1ccc2c(c1)N(Cc1c(F)cccc1Cl)C(=O)c1ccccc1S2`, for which the “activity change, negative = inhibition” value was 0.172% (inactive).
To `COc1ccc(-c2nn3c(-c4ccccc4C)nnc3c3ccccc23)cc1` belongs -9.22% (inactive); to `COc1ccc(CCNC(=O)CSc2cn(CCNC(=O)c3cccc(C(F)(F)F)c3)c3ccccc23)cc1OC`, -4.31% (inactive); to `CCOCCCn1c(=N)c(C(=O)NC(C)c2ccccc2)cc2c(=O)n3cccc(C)c3nc21` (centres undefined), -12.7% (inactive).
To `COc1ccc(CNc2oc(-c3ccc(COc4ccccc4C)o3)nc2C#N)cc1` belongs -3.1% (inactive); to `Cc1ccc(Cl)cc1N(C)C(=O)c1sc2nc3n(c(=O)c2c1C)CCCC3`, -5.4% (inactive).

The values are drawn from PubChem BioAssay AID1347431 (National Center for Advancing Translational Sciences (NCATS), 2020).
